From PubChem BioAssay
Active and inactive are the calls of the source.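 The calls were made as follows, unless noted: active = compounds giving at least 50% inhibition in the cell-based MKP-3 phosphatase rescue imaging test; inactive = the rest.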

Columns and labels:
[1] = inhibitors of TNFa-induced NFkB p65 translocation, primary screen, imaging, HUVEC, MLSMR starter and 10KST1 sets (AID 438;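 active = inhibition above 20% together with a positive visual image hit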;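 also: compound added about 3h40 before a 20 min TNFalpha stimulation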;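 as to inhibition: signal is the nuclear over cytoplasmic p65 intensity ratio per well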); conditions: HUVEC TNFa-induced p65 nuclear translocation; cell count: measured here: nuclei count (cytotoxicity indicator), at 2.08 µM; inhibition: at 2 µM, stronger effect = higher value, 0% TNFa-plus-vehicle, 100% no-TNFa wells
[2] = reduction of polyQ htt aggregates in cells – imaging, exon1htt(103Q)mCFP cells, high-content imaging, primary screen (AID 483;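 active = visual image review flags a hit and inhibition of aggregation exceeds 20%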;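 also: compound exposure lasted 3 days before fixation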;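 as to nuclei count: percent of the per-plate median nuclei count of sample wells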); conditions: exon1htt(103Q)mCFP cell line, aggregate imaging, at 2 µM; inhibition of aggregation: stronger effect = higher value; nuclei count: measured here: cell count, toxicity
[3] = endothelial E-selectin expression blockers – imaging, HUVEC, immunofluorescence, MLSMR starter and 10KST1 sets, primary screen (AID 487;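 active = visually confirmed hit in the image check and inhibition above 20%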;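 as to inhibition: signal is fraction of cell area covered by stained E-selectin grains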;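 as to nuclei count: 100% = median nuclei count of all wells on the same plate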); conditions: HUVEC TNFalpha-induced E-selectin immunofluorescence imaging, at 2 µM; inhibition: stronger effect = higher value; nuclei count: measured here: cell number, toxicity
[4] = Primary imaging screen for DUSP6 inhibitors that restore phospho-Erk in transfected HeLa cells, chemical complementation (AID 609); conditions: HeLa MKP-3 transfected, phospho-Erk imaging KS statistic, at 10 µM, cells stimulated with TPA for 15 min;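 as to inhibition: phospho-Erk level distribution per well compared with pooled transfected vehicle control wells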
[5] = biological target: Dual specificity protein phosphatase 6 (Homo sapiens) (UniProt Q16828); assay: as above; conditions: HeLa MKP-3 transfected, phospho-Erk imaging KS statistic; at 10 µM; stronger effect = higher value; cells stimulated with TPA for 15 min
Sequence of Dual specificity protein phosphatase 6 (Homo sapiens) (Q16828 whole entry, looked up): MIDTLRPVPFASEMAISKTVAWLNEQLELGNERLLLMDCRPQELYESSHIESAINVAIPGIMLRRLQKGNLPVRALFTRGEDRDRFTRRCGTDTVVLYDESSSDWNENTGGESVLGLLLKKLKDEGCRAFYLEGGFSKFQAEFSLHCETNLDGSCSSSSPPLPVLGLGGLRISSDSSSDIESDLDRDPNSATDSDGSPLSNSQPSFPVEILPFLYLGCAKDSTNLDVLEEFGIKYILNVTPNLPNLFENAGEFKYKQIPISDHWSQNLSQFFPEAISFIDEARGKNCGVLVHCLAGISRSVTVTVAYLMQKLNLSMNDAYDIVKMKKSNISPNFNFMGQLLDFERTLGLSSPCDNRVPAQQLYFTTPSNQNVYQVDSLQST

[6] = biological target: Voltage-gated potassium channel subunit beta-2 (Rattus norvegicus) (UniProt P62483); assay: inhibitors of rat Kvbeta2 reductase activity – biochemical, NADPH fluorescence, primary screen (AID 622;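 active = fluorescence slope higher than the sample average by over 3 SD, cut at about -0.22 in these data, passing the limit was not always enough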;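 also: slope of raw intensity against log time taken from 70 to 1610 s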); conditions: recombinant KvBeta, 4-cyanobenzaldehyde reduction, at 10 µM, stronger effect = higher value
Sequence of Voltage-gated potassium channel subunit beta-2 (Rattus norvegicus) (P62483 whole entry, looked up): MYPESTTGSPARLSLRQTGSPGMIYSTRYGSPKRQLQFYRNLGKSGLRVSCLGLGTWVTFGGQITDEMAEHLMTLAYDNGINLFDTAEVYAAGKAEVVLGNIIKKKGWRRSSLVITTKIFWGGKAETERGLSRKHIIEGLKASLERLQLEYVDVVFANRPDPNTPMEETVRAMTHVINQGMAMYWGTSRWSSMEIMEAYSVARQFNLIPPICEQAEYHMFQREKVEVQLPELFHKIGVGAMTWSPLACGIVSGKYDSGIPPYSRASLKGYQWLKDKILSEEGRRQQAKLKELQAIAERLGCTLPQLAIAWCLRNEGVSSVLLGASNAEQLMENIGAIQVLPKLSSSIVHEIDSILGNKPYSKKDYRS

[7] = biological target: Voltage-gated potassium channel subunit beta-2 (Rattus norvegicus) (UniProt P62483); assay: enhancers of rat Kvbeta2 NADPH turnover – biochemical, NADPH fluorescence, primary screen (AID 623;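 active = NADPH fluorescence slope more negative than the mean of all samples by about 3 SD, 99.7% confidence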;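 also: fluorescence intensity change per second fitted from 20 to 320 s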); conditions: Recombinant KvBeta, NADPH fluorescence decrease slope, 10 min; at 10 µM; stronger effect = lower value
[8] = biological target: Muscarinic acetylcholine receptor M4 (Homo sapiens) (UniProt P08173); assay: M4-linked GIRK flux change, two-sided – cell-based, HEK293 M4/GIRK, thallium flux, BTC-AM, M4 allosteric agonist project, primary screen (AID 625;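 active = fluorescence slope after compound addition differing from the mean of all tested samples at 99.7% confidence, mostly higher but some lower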;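 also: thallium influx through GIRK channels coupled to M4 in HEK293 cells with BTC-AM dye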); conditions: at 10 µM, actives lie on both sides
Sequence of Muscarinic acetylcholine receptor M4 (Homo sapiens) (P08173 whole entry, looked up): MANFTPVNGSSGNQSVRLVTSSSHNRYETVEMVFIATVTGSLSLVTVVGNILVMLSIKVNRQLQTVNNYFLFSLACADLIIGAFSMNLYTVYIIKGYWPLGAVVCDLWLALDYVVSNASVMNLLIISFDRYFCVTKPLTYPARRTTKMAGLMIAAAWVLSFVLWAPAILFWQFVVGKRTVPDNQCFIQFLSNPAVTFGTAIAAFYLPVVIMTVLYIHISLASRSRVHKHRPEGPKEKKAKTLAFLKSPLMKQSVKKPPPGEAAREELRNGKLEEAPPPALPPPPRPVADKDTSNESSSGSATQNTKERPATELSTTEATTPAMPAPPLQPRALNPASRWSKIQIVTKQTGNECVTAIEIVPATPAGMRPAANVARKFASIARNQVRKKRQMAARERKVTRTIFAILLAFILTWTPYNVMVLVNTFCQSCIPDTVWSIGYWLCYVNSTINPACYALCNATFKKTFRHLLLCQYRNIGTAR

[9] = inhibitors of larval lipid processing in zebrafish, primary screen, whole organism, PED6 fluorescence, gall bladder and intestine (AID 686;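 active = a full or partial loss of lipid-probe fluorescence in the fish gall bladder, intestine or both, judged by eye; inactive = no fluorescence loss, or compound toxic to the fish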;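 also: larvae 5 to 7 days old with five fish per well; signal comes from phospholipase A2 cleavage of quenched PED6 carried via bile; overnight exposure to compound and PED6 before scoring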); conditions: Zebrafish larvae PED6 lipid processing, fluorescence scoring; screened at 20 µM (by protocol)
[10] = loss of swimming-algae plug formation – whole organism, Chlamydomonas reinhardtii, WT vs cilia-less mutant, absorbance, 96-well, primary screen (AID 463189;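 active = inhibition at or above 50% relative to wild type and mutant plate controls; inactive = inhibition below 50%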;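 also: 0% = wild type cc124 cells in DMSO and 100% = ciliumless bld1 mutant cells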); conditions: Chlamydomonas reinhardtii gravitaxis, OD600 absorbance, 2 days; at 10 µM; stronger effect = higher value
[11] = blockers of RIG-like receptor reporter activation – cell-based, Sendai virus stimulus, luciferase, 10K MLSCN set, TLR/RLR signaling modifier project, primary screen (AID 602276;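 active = inhibition at or above 50% at 10 µM; inactive = inhibition below 50%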;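 also: firefly luciferase from ISG56 promoter only with Renilla not read in this screen; 0% = Sendai virus plus DMSO and 100% = medium plus DMSO without virus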); conditions: HEK293 RL24 IRF3 luciferase reporter, at 10 µM, stronger effect = higher value
[12] = TLR3 IRF3 reporter activation blockers – cell-based, poly I:C stimulus, luciferase, 10K MLSCN set, primary screen (AID 602277;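 active = inhibition of the reporter signal at or above 50%; inactive = inhibition below 50%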); conditions: HEK293-TLR3 RL24 IRF3 luciferase reporter, at 10 µM, stronger effect = higher value
[13] = measured here: cell density z-score
[14] = measured here: nuclear c-Myc green intensity z-score
[15] = measured here: nuclear pErk red intensity z-score, stronger effect = higher value

SMILES	cell count [1]	inhibition [1]	inhibition of aggregation [2]	nuclei count [2] [%]	inhibition [3]	nuclei count [3] [%]	z-score [4, 13]	z-score [4, 14]	z-score [4, 15]	inhibition [5]	fluorescence slope [6]	NADPH fluorescence slope [7]	fluorescence slope [8]	outcome [9]	inhibition [10]	inhibition [11]	inhibition [12]
CCC(NC(=O)Nc1cc(OC)c(OC)c(OC)c1)(C(F)(F)F)C(F)(F)F	545	3.4% (inactive)	15.8% (inactive)	97.5	-82.9% (inactive)	141	-0.0203	1.89	0.038	1.9e-07% (inactive)	-0.48 (inactive)	-4e-05 (inactive)	0.00495 (inactive)	inactive	8.7% (inactive)	20% (inactive)	24.9% (inactive)
CCOc1ccccc1N1CCN(c2nc3ccccc3nc2C(C#N)C(=O)OC)CC1 (configuration not stated)	535	0.2% (inactive)	-3.8% (inactive)	106	-43.1% (inactive)	102	-0.286	0.234	1.2	-9.53% (inactive)	-0.501 (inactive)	-7e-05 (inactive)	0.00534 (inactive)	inactive	-13.8% (inactive)	10.2% (inactive)	16.1% (inactive)
Cn1c(=O)[nH]c(=O)c2c1nc(N(CCO)Cc1ccccc1)n2Cc1ccccc1Cl	650	4.6% (inactive)	-19.3% (inactive)	139	-37.5% (inactive)	109	1.19	-1.16	-0.515	1.63% (inactive)	-0.438 (inactive)	-6.1e-05 (inactive)	0.00652 (inactive)	inactive	31.2% (inactive)	16.5% (inactive)	28.7% (inactive)
CC(=Nc1cccc(O)c1)c1sc2ccccc2c1O	745	-2.4% (inactive)	-13% (inactive)	96.4	-0.7% (inactive)	123	0.824	0.631	-1.52	13.2% (inactive)	-0.303 (inactive)	-6.7e-05 (inactive)	0.0088 (inactive)	inactive; toxic	-2.68% (inactive)	-6% (inactive)	76.3% (active)
O=C1C2ON(c3ccccc3)C(c3cccnc3)C2C(=O)N1c1ccccc1 (configuration not stated)	667	-4.7% (inactive)	-1.5% (inactive)	104	-28.2% (inactive)	130	0.476	0.609	-0.133	16% (inactive)	-0.503 (inactive)	-2.9e-05 (inactive)	0.00593 (inactive)	inactive	-4.82% (inactive)	-8.41% (inactive)	-21.8% (inactive)
COc1cc(NC(=O)NC(C)(C(F)(F)F)C(F)(F)F)cc(OC)c1OC	664	-5.8% (inactive)	-0.5% (inactive)	83	-50% (inactive)	140	0.222	-0.586	1.46	-1.98% (inactive)	-0.48 (inactive)	-6.8e-05 (inactive)	0.00489 (inactive)	inactive	14.3% (inactive)	10.8% (inactive)	13.7% (inactive)
COC(=O)C(NC(C)=O)(Nc1nc2ccc(S(C)(=O)=O)cc2s1)C(F)(F)F (configuration not stated)	473	-7.9% (inactive)	3.4% (inactive)	102	-30.1% (inactive)	97.4	-0.876	0.631	0.313	7.42% (inactive)	-0.51 (inactive)	-1e-05 (inactive)	0.00507 (inactive)	inactive	-13% (inactive)	-0.421% (inactive)	13.8% (inactive)
CCOC(=O)C1(C(=O)OCC)C(c2ccccc2)CC(O)N1C(C)=O (configuration not stated)	820	-8.8% (inactive)	-55.9% (inactive)	103	-65.8% (inactive)	126	-0.838	1.16	-0.266	32.3% (inactive)	-0.351 (inactive)	-2.6e-05 (inactive)	0.00504 (inactive)	inactive	33.6% (inactive)	15% (inactive)	22.6% (inactive)
O=C(NC1CCS(=O)(=O)C1)c1c(NC(=O)C2COc3ccccc3O2)sc2c1CCCC2 (configuration not stated)	657	-7% (inactive)	3% (inactive)	97.6	-35.3% (inactive)	143	0.65	-1.93	0.35	5.42% (inactive)	-0.42 (inactive)	-4.5e-05 (inactive)	0.00528 (inactive)	inactive	30.5% (inactive)	17.1% (inactive)	14.6% (inactive)
COc1ccccc1Nc1ncnc2c1cnn2-c1cccc(C)c1	398	-11% (inactive)	23.4% (inactive)	92.4	-38.9% (inactive)	133	-0.0649	-0.454	0.131	-2.59% (inactive)	-0.356 (inactive)	-3.8e-05 (inactive)	0.00739 (inactive)	inactive	4.11% (inactive)	-27.1% (inactive)	-52.1% (inactive)
CCCCc1nc2n[nH]c(N)c2c2c1CCCC2	512	-7.9% (inactive)	-112% (inactive)	2.8	-85.3% (inactive)	124	-0.979	1.39	0.873	3.49% (inactive)	-0.447 (inactive)	-0.000136 (inactive)	0.00605 (inactive)	inactive	10.9% (inactive)	-0.43% (inactive)	8.9% (inactive)
